Hit rate of the full screen: of about 360,000 compounds, about 4,500 (1.2%) were called active. The sample as a whole holds a higher share of actives than the screen did. A number with no mark means an inactive call. Rule as the data show it: active = inhibition above about 30%; inactive = the rest.

A short description of the assay: inhibition of GDH and TPI enzymes – biochemical, absorbance, full deck, artefact control for M. tuberculosis FBA inhibitor project, primary screen (AID 588335).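 Also: 0% = DMSO wells and 100% = wells lacking the enzyme.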 To be noted: GDH-TPI coupled enzyme counterscreen, NADH absorbance; at 4.8 µM; hits give high values. (In general: The purpose of a counterscreen is to sort out artefacts and off-target activity.)
Turning to `CCCC(=O)N1CCC(CCC(=O)NC2CC2)CC1`, the inhibition was -6.29%.

As to `O=C(O)c1ccc(N/N=C/c2ccc3ncccc3c2)cc1`, the inhibition was 34% (active).

In the case of `COc1ccc(/C=C/C(=O)c2cc(Br)ccc(=O)c2O)cc1`, the inhibition was 55.6% (active).

For the compound `CN(C)S(=O)(=O)c1cccc(NC(=O)COC(=O)c2cc(=O)[nH]c(=O)[nH]2)c1`, the inhibition was -1.24%.

Turning to `Cn1c(=O)n(C)c2cc(CNc3ccc(N4CCOCC4)c(C(=O)O)c3)ccc21`, the inhibition was 8.39%.

Consider `CCCCNC(=O)N1CCN(S(C)(=O)=O)CC1`, for which the inhibition is -0.96%.

As for `Cc1cc(-c2n[nH]c(=S)n2/N=C/C(Br)=C/c2ccccc2)n[nH]1`, the inhibition is 7.17%.

For `Cn1c(=NC(=O)c2ccco2)sc2cccc(F)c21`, the inhibition is 51% (active).

As to `CCN(CC)CC(=O)Nc1nn(-c2ccccc2)nc1C(N)=O`, the inhibition was -4.59%.

For the compound `COc1ccccc1CCNC(=O)C1CCN(C(=O)/C=C/c2ccccc2)CC1`, the inhibition was 1.82%.

Take `CCOC(=O)C(CC)Sc1ncnc2c1nnn2-c1ccc(F)cc1` (configuration not stated): the inhibition was 11.2%.

Regarding `O=C1C(=O)N(CCN2CCOCC2)C(c2cccc(Cl)c2)/C1=C(/O)c1ccc2c(c1)OCO2` (configuration not stated), the inhibition is 17.7%.

On to `COC(=O)N/N=C/c1ccc(-c2ccc(Cl)c(Cl)c2)o1`, for which the inhibition was 31.5% (active).

For `Clc1cc(-c2ccc(/C=N/n3cnnc3)o2)ccc1Br`, the inhibition was 18.6%.

On to `Cc1ccc(-c2nnc(-n3nnc4ccccc43)c3ccccc23)cc1`, for which the inhibition is 6.42%.

As for `Cc1cc(Cl)ccc1C(=O)C1CCCN(C(=O)c2ccc3c(c2)OCO3)C1` (configuration not stated), the inhibition was 4.42%.

As for `CC(C(=O)Nc1ccc(F)c(F)c1F)N1CCCCCC1` (configuration not stated), the inhibition is -6.72%.

With `CCc1ccc(-n2c(SCc3cc(=O)n4cc(Br)ccc4n3)nc3[nH]ncc3c2=O)cc1`, the inhibition is 24%.

As to `CC/C(=N\NC(=O)c1ccccc1O)c1c(O)n(Cc2ccccc2)c(=O)[nH]c1=O`, the inhibition is 57% (active).

Take `Cc1noc(C)c1CSc1nc2cc(S(=O)(=O)N3CCOCC3)ccc2o1`: the inhibition was 0%.

As for `O=S(=O)(c1ccc(SCc2ccc(Br)cc2)nc1)N1CCOCC1`, the inhibition was 0.32%.

As to `O=C(NCCCn1ccnc1)/C(=C\c1ccccc1F)NC(=O)c1ccccc1`, the inhibition is -0.75%.

Take `CN(C(=O)CC(NC(=O)c1ccccc1)(c1ccccc1)c1ccccc1)c1ccccc1`: the inhibition was -10.6%.

As for `C=CC(COCc1ccccc1)N(Cc1ccccc1)S(=O)(=O)c1ccccc1Br` (configuration not stated), the inhibition was 9.24%.

On to `CC(=O)N1CCOc2ccc(S(=O)(=O)N3CCN(c4cccc(C(F)(F)F)c4)CC3)cc21`, for which the inhibition was 6.9%.

With `CCN(CC)C(=O)C(C)N1c2cccc3cccc(c23)S1(=O)=O` (configuration not stated), the inhibition is 9.73%.

In the case of `CCCCC(=O)N(C)c1c(CC)nc2c(OCc3ccc(S(C)(=O)=O)cc3)cccn12`, the inhibition was 8.04%.

Take `O=C(/C=C/c1ccc(Cl)c([N+](=O)[O-])c1)c1ccc(O)cc1`: the inhibition is 40.7% (active).

For the compound `O=C(N/N=C/C=C/c1ccccc1)C1CC1(c1ccccc1)c1ccccc1` (configuration not stated), the inhibition is 21.3%.

For the compound `O=C(Nc1sc2c(c1-c1nc3ccccc3[nH]1)CCCC2)C1CC1`, the inhibition is 12.9%.

As for `O=C(N/N=C/C=C/c1ccco1)c1cccs1`, the inhibition is 46.5% (active).

As to `[O-][N+]12CCCCC1CCCC2CO` (configuration not stated), the inhibition was -10.3%.

As for `CCOC(=O)C(Sc1ncc(C#N)c(N)n1)C(C)C` (configuration not stated), the inhibition was 5.66%.

For the compound `COc1cccc(/C=C(/CC(=O)Nc2ccc(N3CCOCC3)cc2)c2nc3ccccc3s2)c1`, the inhibition is 32.1% (active).

Take `Cc1cc2c(cc1C)NC(c1ccccn1)C1=C(CC(C)(C)CC1=O)N2` (configuration not stated): the inhibition is 29.6%.

As to `COc1cc(OC)cc(-c2c(-c3cccs3)c3cc(-c4ccc(OC)nc4)ccc3n2C)c1`, the inhibition is 23.8%.

Take `COc1ccc(S(=O)(=O)N2CCN(C(=O)c3cccs3)CC2)cc1OC`: the inhibition was -5.51%.

Regarding `C/C(=N\NC(=O)c1cccnc1)c1ccc(-n2ccnc2)cc1`, the inhibition was 12.6%.

`Cc1c(O)c(C)c2c(c1O)C(=O)C[C@@H](c1ccccc1)O2`: the inhibition is 31% (active).

For `Cc1ccc(-n2nc3cc(C)c(NC(=O)c4cccnc4)cc3n2)cc1`, the inhibition is 15.4%.

Turning to `CCCc1ccc(C(O)c2ncc(-c3cccc(OC)c3)[nH]2)cc1` (configuration not stated), the inhibition is -5.36%.

With `CCCCn1c(N)c(N2CCOCC2)c(=O)n(CC(=O)NCCc2ccccc2)c1=O`, the inhibition is 8.07%.

On to `CCN(C[C@H]1N[C@@](CC)(C(=O)OC)[C@H]2C(=O)N(C)C(=O)[C@@H]12)C(=O)Nc1ccc(F)cc1`, for which the inhibition was 0%.

As to `O=C(CCNC(=O)c1ccccc1Cl)NN=Cc1ccco1`, the inhibition was 10.8%.

In the case of `O=C(NN=CC=Cc1ccccc1)C(O)C(O)C(=O)NN=CC=Cc1ccccc1` (configuration not stated), the inhibition was 20.2%.

As for `CC(OC(=O)CNS(=O)(=O)/C=C/c1ccccc1)C(=O)Nc1ccc(S(=O)(=O)N2CCCC2)cc1` (configuration not stated), the inhibition was -3.69%.

With `O=C(O)c1ccc(NN=CC2=C(N3CCOCC3)/C(=C/c3ccccc3)CC2)cc1`, the inhibition was 22.9%.

In the case of `COc1cccc(NC(=O)CCc2nnc3ccc(N4CCC(C)CC4)nn23)c1`, the inhibition was 3.45%.

In the case of `COc1ccc(CC2c3cc(OC)c(OC)cc3CC[N+]2(C)CCC(=O)OCCCCCOC(=O)CC[N+]2(C)CCc3cc(OC)c(OC)cc3C2Cc2ccc(OC)c(OC)c2)cc1OC` (configuration not stated), the inhibition is -11.1%.

With `Cc1cn(C2CC(O)C(CO)O2)c(=O)n(CCCc2ccccc2)c1=O` (configuration not stated), the inhibition is -7.8%.

For `COCCNc1nc(N)c([N+](=O)[O-])c(NCCO)n1`, the inhibition is 26.7%.

Consider `CCN(CC)C(=O)c1sc(NC(=O)c2ccco2)c(C#N)c1C`, for which the inhibition is 33.3% (active).

As for `CCOc1cc(/C=N/NC(=O)CN2CCCCC2)ccc1O`, the inhibition is 21.8%.

Take `CCN(CC)c1ccc(NC(=O)CCc2nnc3ccc(N4CCCCC4)nn23)c(C)c1`: the inhibition was 13.9%.

In the case of `CC(C(=O)N(C)CC(=O)Nc1ccccc1C(F)(F)F)N1C(=O)c2ccccc2C1=O` (configuration not stated), the inhibition is -1.08%.

As to `O=C(CCS(=O)(=O)c1cccc2nsnc12)N1CCN(c2ccccc2F)CC1`, the inhibition was 19.6%.

As for `COc1ccc(-c2cc(=O)oc3cc(OCC(=O)N[C@@H](Cc4c[nH]c5ccccc45)C(=O)O)ccc23)cc1`, the inhibition was 32.4% (active).

For `O=C(O)C1=CCCN(CCON=C(c2ccccc2)c2ccccc2)C1`, the inhibition was -4.66%.

Turning to `CCN(C(=O)Nc1cccc2ccccc12)c1ccccc1`, the inhibition is 3.9%.

Consider `CCOc1cc(/C=C2\SC(N3CCCCC3)=NC2=O)ccc1O`, for which the inhibition is 24.1%.

Take `CCOc1ccc2[nH]c(=O)c(CN(CCCO)C(C)=O)cc2c1`: the inhibition is 10.1%.

For `CC(NC(=O)C(=O)Nc1nccs1)c1ccccc1` (configuration not stated), the inhibition was 9.56%.

In the case of `Cc1ccc(Cn2c(NC(=O)c3ccco3)nc3ccccc32)cc1`, the inhibition was 37.1% (active).

`Cc1cccc(CCNS(=O)(=O)c2ccc(S(=O)(=O)NC3CCCC3)cc2)c1`: the inhibition is 10.9%.

As to `CCC1CCCCN1CCCNC(=O)c1cc2c(Cl)nc3ccccc3c2s1` (configuration not stated), the inhibition was 0.39%.

On to `CC1=C(C(=O)Nc2cc(C)ccn2)C(c2cnn(C)c2)C2=C(CC(c3ccccc3)CC2=O)N1` (configuration not stated), for which the inhibition was 16.7%.

As for `CN(C)c1ccc(/C=N/NC(=O)c2ccc(Cn3cc(Br)cn3)o2)cc1`, the inhibition was 30.7% (active).

Turning to `CN(CC(=O)NCCc1ccc(S(N)(=O)=O)cc1)CC(=O)Nc1ccc(Cl)cc1`, the inhibition is 2.64%.

As for `Cc1ccc2c(O)c(Cc3ccccc3)c(=O)[nH]c2n1`, the inhibition is 12.7%.

As to `C=CCOC(=O)C1=C(C)N=C2SCCC(=O)N2C1/C=C/c1ccccc1OC` (configuration not stated), the inhibition was 6.07%.

Turning to `CC(C)=CC(=O)Nc1nnc(-c2ccc(F)cc2)s1`, the inhibition was 2.46%.

For `CCOC(=O)Cn1c(O)c(N=NC(=O)CNC(=O)Cc2ccccc2)c2ccccc21`, the inhibition was 28.8%.

In the case of `O=c1c2ccccc2nc2n1C(CSCc1cccc(C(F)(F)F)c1)CS2` (configuration not stated), the inhibition is 32.9% (active).

For `Cc1ccc(C)c(NC2=NCC(=O)N2c2ccc3c(c2)OCCO3)c1`, the inhibition is -1.83%.

Turning to `Cc1ccc(NC(=O)C2CCN(S(=O)(=O)c3ccc4c(c3)NC(=O)CO4)CC2)cc1C`, the inhibition was -3.15%.

On to `Cc1ccc(C)c(-n2ccnc2SCC(N)=O)c1`, for which the inhibition is -8.54%.

As for `CC(C)(C)c1nnc2sc(SCC(O)=C(C#N)c3nc4ccccc4[nH]3)nn2c1=O`, the inhibition is 9.05%.

`Cc1cccc(C)c1-n1c(C)cc(/C=C2\C(=O)NN(c3ccccc3)C2=O)c1C`: the inhibition was 33% (active).

For `CSc1ccccc1NC(=O)c1cnc2sc(C)cn2c1=O`, the inhibition was 32.6% (active).

For the compound `COc1cc(C(=S)NC2CCCCC2)ccc1O`, the inhibition is 2.87%.

Regarding `O=C(NCc1cccnc1)c1cc(C2CCCCN2C(=O)CCc2ccccc2)on1` (configuration not stated), the inhibition was 1.83%.

With `O=C(NC(=S)Nc1cc(C(F)(F)F)ccc1N1CCOCC1)c1ccc(-c2cccc(Cl)c2)o1`, the inhibition is -2.21%.

Take `COc1cc(Cn2c3ccc(NC(=O)CC(C)c4ccccc4)cc3c(=O)n2C)ccc1F` (configuration not stated): the inhibition was 4%.

`CCCCCCCC(=O)OC(CN1CCCCCC1)CN1CCCC1=O` (configuration not stated): the inhibition is 4.02%.

Regarding `CSc1ccc(-c2c(C#N)c(N)nc3c2c(C)nn3-c2ccccc2)cc1`, the inhibition is 21.3%.

In the case of `CCc1ccc2c(c1)cc(CN(C(=S)Nc1ccccc1Cl)C1CC1)c1nnnn12`, the inhibition was 3.4%.

`Cc1ccc(/C=N/NC(=O)Cn2ccc(C(F)(F)F)n2)o1`: the inhibition is 7.37%.

In the case of `C1=C(N2CCOCC2)/C(=C/c2nc3ccccc3[nH]2)CC1`, the inhibition is 34.8% (active).

With `Brc1ccc(CN2CC[C@H]3C=CCc4cccc(c43)C2)cc1`, the inhibition is 6.9%.

Turning to `Cc1ccc(-n2nc3c(c2NC(=O)CCC2CCCCC2)CS(=O)C3)cc1` (configuration not stated), the inhibition was -6.57%.

For `CC1CCCCC1NC(=O)COC(=O)Cc1ccc(Cl)cc1` (configuration not stated), the inhibition was 3.03%.

On to `Cc1sc(NC(=O)C2=COCCO2)c(C#N)c1C`, for which the inhibition is 13.8%.

In general, inhibition refers to the drop in the measured response relative to a control, in per cent.

The values above are taken from PubChem BioAssay AID588335 (The Scripps Research Institute Molecular Screening Center, 2011).
